Most compounds without a hit are left out; they make up all but 9% or so of the library.
KinaseGlo FLuc = counter-screen: inhibitors of Kinase-Glo firefly luciferase; Q27757; Kinase-Glo luciferase, ATP luminescence, 8 min; Potency, µM (doses to about 38.3 µM), without a hit: at the top dose activity change, negative = inhibition, most hits filed as inhibitors; 0.28% of 200,000 active; AID 1379; note: % is set by controls: 0 for no effect and ±100 for the full control effect; nearly all actives have a fitted effect of over 60% in size
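Light output from Kinase-Glo luciferase with luciferin and 10 uM ATP in 50 mM imidazole pH 7.2, KCl, MgCl2, Tween 20, BSA; compound pin-delivered, 8-min ambient incubation, then luminescence read.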
HTT aggregate = inhibitors of mutant huntingtin aggregate formation in PC12 cells; PC12 HttQ103-GFP aggregates, Acumen cytometry, 40 h; Potency, µM (top dose mostly 46.1 µM), inactives show top-dose activity change, negative = inhibition, usual class: inhibitors; 1.1% of 220,000 active; note: % is set by controls: 0 for no effect and ±100 for the full control effect; nearly all actives have a fitted effect of over 60% in size
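Ecdysone-promoter PC12 model expressing HTT exon 1 Q103 fused to GFP, induced by tebufenozide at 100 nM final. Compounds titrated; aggregates sized 1–25 µm scored on a 488 nm laser cytometer.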
HTT cytoprotect = protects HTT-Q103 PC12 cells, measured by ATP. 0.14% of 230,000 active. Potency, µM (series often up to 56.4 µM), for inactives: cytoprotection (ATP increase), most hits filed as activators. PC12 HTT-Q103 induced, cytoprotection, ATP luminescence, 40 h; note: % of control where 0% means no effect; nearly all actives have a fitted effect of over 45% in size
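Compounds added alongside 100 nM tebufenozide, which induces toxic Q103 huntingtin exon 1-GFP in stable PC12 cells; surviving cells quantified by luminescent ATP measurement. Medium: phenol red-free DMEM, 5% equine and 5% calf serum.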
ALDH1A1 inh = inhibitors of human aldehyde dehydrogenase 1A1; 7.3% of 220,000 active; Potency, µM (top dose mostly 75.3 µM), inactives show top-dose activity, negative = inhibition, hits mostly inhibitors; Purified ALDH1A1, NADH fluorescence, propionaldehyde substrate; active = well fitted inhibition curve with a large enough effect, not every such curve was filed as active; inconclusive = small, poorly fitted or top-dose-only effect, or another doubt; inactive = no such curve, though single readings can be large or run the other way;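 note: plate controls were no enzyme wells and a reference inhibitor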
Target sequence (P00352 whole entry, looked up): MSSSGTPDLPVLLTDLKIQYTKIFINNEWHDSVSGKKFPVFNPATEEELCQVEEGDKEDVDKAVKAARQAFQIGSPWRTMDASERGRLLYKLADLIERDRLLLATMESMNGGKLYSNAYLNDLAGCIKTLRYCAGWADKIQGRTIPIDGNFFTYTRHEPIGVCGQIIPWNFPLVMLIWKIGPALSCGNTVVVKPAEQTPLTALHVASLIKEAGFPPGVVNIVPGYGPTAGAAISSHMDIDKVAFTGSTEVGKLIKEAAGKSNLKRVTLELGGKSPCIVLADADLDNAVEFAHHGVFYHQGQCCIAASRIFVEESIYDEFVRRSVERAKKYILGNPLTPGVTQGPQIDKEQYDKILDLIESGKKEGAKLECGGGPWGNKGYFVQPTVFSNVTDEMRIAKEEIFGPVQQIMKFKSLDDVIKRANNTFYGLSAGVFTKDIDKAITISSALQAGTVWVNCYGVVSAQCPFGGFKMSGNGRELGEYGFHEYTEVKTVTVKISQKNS
Lamin A splicing = modulators of lamin A splicing | Potency, µM (series often up to 46.1 µM), inactives show at the top dose ratio change, negative = inhibition, actives largely listed as inhibitors | 0.01% of 200,000 active | HeLa LMNA splicing GFP/RFP minigene ratio, 48 h; active = well fitted inhibition curve with a large enough effect in the signal ratio, with a control signal flat, not every such curve was filed as active; inconclusive = small, poorly fitted or top-dose-only effect, or effect the other way, or a change in a side signal; the % refers to the signal ratio; note: % is set by controls: 0 for no effect and ±100 for the full control effect
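S3 HeLa cells stably expressing lamin A-EGFP splicing minigene plus DsRed2, 600 cells/well, 48 h compound exposure at 37C. Laser-scanning cytometry; analysed as GFP (500-530 nm)/RFP (575-640 nm) total intensity ratio; 0.5% DMSO vehicle.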
HPGD block = inhibitors of human 15-hydroxyprostaglandin dehydrogenase (HPGD) | purified HPGD, NADH fluorescence kinetic, PGE2 substrate | Potency, µM, without a hit: at the top dose activity change, negative = inhibition, usual class: inhibitors | P15428 | 4.3% of 150,000 active; active = well fitted inhibition curve with a large enough effect, not every such curve was filed as active; inconclusive = small, poorly fitted or top-dose-only effect, or another doubt; inactive = no such curve, though single readings can be large or run the other way; note: % is set by controls: 0 for no effect and ±100 for the full control effect
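NADH formation kinetics: reaction with 30 uM PGE2 and 1 mM NAD+ (final), 20 nM enzyme, Tris-HCl pH 8 with Tween 20, after 15 min compound preincubation at room temperature. Fluorescence change, last versus first of five reads.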
* hit, by the source's call; ? = inconclusive; / = no result given; [ ] = remark or other dose. Unless noted, calls come from the whole dose curve; as a rule, active = well fitted curve in the direction sought with a large enough effect; inconclusive = small, poorly fitted or top-dose-only effect, or another doubt; inactive = no such curve, though single readings can be large; an effect the other way counts as inactive or inconclusive. Potency is the fitted concentration of half-maximal effect.

SMILES	KinaseGlo FLuc	HTT aggregate	HTT cytoprotect	ALDH1A1 inh	Lamin A splicing	HPGD block
COc1ccc(N2CCN(C(=O)c3cccnc3SCc3cccc(Br)c3)CC2)cc1	2%	22µM*	-17%	-2%	8%[46 µM]	/
N#Cc1c(/N=C/N2CCOCC2)sc2c1CCCCC2	5%	-15%	-11%	14µM*	2%	-19%
COc1ccccc1-c1nnc2n1N=C(C(C)(C)C)CS2	-1%	-2%	4%	-2%	1%	-11%
O=C(CSc1nnc(CNC(=O)c2c(F)cccc2Cl)o1)Nc1ccc2c(c1)OCCO2	-2%	2%	-1%	18µM*	5%	-7%
Cc1nc2c(=O)[nH]c(=S)n(C)c2nc1C	-1%	3%	/	7.1µM*	-5%	10µM*
O=C(CCSc1nc(-c2ccco2)cc(C(F)(F)F)n1)N1CCN(c2ccccn2)CC1	-1%	19%	-12%	?	?	-17%
COc1ccccc1N1CCN(C(CNS(=O)(=O)c2ccccc2)c2cccnc2)CC1 (stereo not given)	15%	13%	12%[10 µM]	20µM*	6%	-3%
COc1ccc(NC(=O)Nc2cc(C)ccn2)cc1	/	/	-42%	/	/	/
O=C(CN1CCN(c2ccccc2F)CC1)Nc1ccccc1F	1%	1%	-11%	20µM*	?	3%
CCOC(=O)C1CCCN(C2CC(=O)N(c3ccccc3)C2=O)C1 (stereo not given)	1%	15%	-6%	?	?	/
CCCC(=O)OCC(=O)NCc1ccc(Cl)cc1	-8%	25%	-19%	5%	?	/
CCN1CC(CN(C)Cc2cn(-c3cccc(C)c3)nc2-c2cccc(F)c2)CC1=O (stereo not given)	/	-30%	-80%	?	/	/
O=C(COC(=O)c1ccc2c(c1)OCCO2)NCCC1=CCCCC1	12%	-6%	5%	-12%	?	-13%
Oc1ccc(C2C(c3ccccc3)=NN=C(c3ccc(Cl)cc3)N2O)c(O)c1 (stereo not given)	0%	-10%	/	11µM*	-6%	-4%
Cc1ccc2cc(CCNC(=O)C(=O)c3c[nH]c4ccccc34)c(=O)[nH]c2c1	-2%	18%	-13%	-4%	/	/
COc1ccc(-c2cc(=O)oc3cc(OCC(=O)c4cccc([N+](=O)[O-])c4)ccc23)cc1	-1%	2%	/	-1%	?	2.8µM*
O=C(NCc1ccc2c(c1)OCO2)c1ccc(Cl)nc1	3%	-15%	-6%	-3%	/	/
CC1CCCC(NS(=O)(=O)c2ccc3c(c2)OCCO3)C1C (stereo not given)	0%	?	9%[10 µM]	14µM*	-15%	-13%
Fc1ccccc1CSc1nnc(-c2cccnc2)o1	-3%	-7%	-22%	-2%	/	/
CC1Cc2cc(/C(O)=C3/C(=O)C(=O)N(CCN4CCOCC4)C3c3cccc(Cl)c3)ccc2O1 (stereo not given)	4%	30%	-18%[0.074 µM]	11µM*	0%	28µM*
CS(=O)(=O)N(CC(=O)NCc1ccccn1)Cc1ccc(Cl)cc1	0%	3%	-2%[10 µM]	7.9µM*	1%	-1%
O=C(Nc1ccc(O)cc1C(=O)O)c1ccc2c(c1)C(=O)N(Cc1ccco1)C2=O	0%	-15%	-9%[0.074 µM]	5.6µM*	2%	-13%
COc1ccc(Nc2nc(-c3cccs3)nc3ccccc23)cc1	-3%	?	-19%[0.074 µM]	?	?	-23%
CC1(C)CC(=O)C(CC2=C(O)CC(C)(C)CC2=O)C(=O)C1	0%	12%	-14%	11µM*	7%	-8%
CCOc1ccc(NS(=O)(=O)c2ccc3[nH]cc(C(=O)N(C)Cc4ccccc4)c(=O)c3c2)cc1	/	/	/	/	13%[46 µM]	/
CCOc1ccc(NC(=O)CC2C(=O)N(C)C(=S)N2CCCc2ccccc2)cc1 (stereo not given)	2%	10%	21%[10 µM]	?	?	-5%

Compound activity from PubChem BioAssay.
